The structures appear in SMILES notation. Among all 130,000 compounds or so, about 1,200 (0.92%) were called active. Inconclusive results (about 3%) are left out. The entries come from a sample that favours actives as a whole. A call without a number means that no potency is given here. A number with no mark means an inactive call. Calls follow the shape of the dose curve; as a rule, active = well fitted cell-killing curve with a large enough effect; inconclusive = small, poorly fitted or top-dose-only effect; inactive = no such curve, though single readings can be large or run the other way.
Potency is read from the fitted curve at half-maximal effect.

The nature of this assay: qHTS Screen for Compounds that Selectively Target Cancer Cells with p53 Mutations: Cytotoxicity of p53ts Cells at the Permissive Temperature. Also: nearly all actives have a fitted effect of over 55% in size. As to conditions: H1299-p53A138V at 32C, ATP luminescence viability, 24 h; series mostly up to 46.1 µM. The source says:
NIH Chemical Genomics Center [NCGC] NIH Molecular Libraries Screening Centers Network [MLSCN] MLSCN Grant: 1 X01 MH079844-01 Assay Submitter (PI): Dr. SUN, YI, University of Michigan NCGC Assay Overview: Synthetic Lethal Screen for Compounds to Kill Cancer Cells with p53 Mutation. Tumor suppressor gene p53 serves as a major cellular barrier against tumorigenesis. […] The goal of this screening is to identify small molecule probes that selectively kill cancer cells with mutations in p53. This screening was carried out using two lines of H1299 lung cancer cells. The H1299-p53 A138V line express a temperature sensitive p53 mutant (p53ts) in which the mutant p53 protein (A138V) is in the mutant confirmation when grown at 39C (the nonpermissive temperature) and in the wild type conformation when grown at 32C (the permissive temperature). A H1299-neo line (p53 null) grown at both 39C and 32C were used as counter-screens to filter out false positive associated with temperature shifting. The small molecular compounds that selectively target mutant p53-containing cancer cells were selected as candidate probes for further study. A cytotoxicity assay based on the measurement of ATP contents in cells was used in this screen. Concentration-responses of all the compounds in the library collection were determined in qHTS using the cell lines and temperature conditions as above.
NCGC Assay Protocol Summary: Both the H1299-p53A138V and H1299-neo cell lines were provided by Dr.Yi Sun, a PI at the University Michigan. The cells were maintained and cultured at 37C. The resuspended frozen cells were used to plate the cells in the 1536-well assay plates at a density of 600 cells per well in 5 ul medium. The assay plates with the cells were incubated at 37C for 16 to 30 hours before the experiments. The library compounds in DMSO solution were added to the cells in assay plates and incubated 24 hours at 39C (for mutant p53 conformation) or 32C (for normal p53 conformation as control). An ATP_lite assay kit (PerkinElmer) was used to determine the cell viability. Tomaxifen (100uM) was used as the positive control for cell killing. Data were normalized to the controls for basal activity (DMSO only) and 100% killing (100uM tamoxifen). AC50 values were determined from concentration-response data modeled with the standard Hill equation. P53 assay protocol: 1. Reagent; 5 uL H1299-p53A138V or H1299-neo cell cells/well 2. Time; overnight; 37C incubation 3. Compounds; 23 nL; 5.9 nM to 46 uM 4. Controls; 23 nL; Tamoxifen 100 uM 5. Time; 24 hr; 37C incubation 6. Reagent; 3 uL; ATP_Lite reagent 7. Time; 20 min; Room Temperature 8. Detection; Luminescence; Viewlux plate reader Keywords: p53, synthetic lethal, cancer, cell viability, cytotoxicity, H1299 cell line, luminescence, MLSMR, MLSCN, NIH Roadmap, qHTS, NCGC
(In qHTS, concentration-response curves come from the screen itself.)
On to `CC(C)(c1ccc(OC[C@@H]2CO2)cc1)c1ccc(OC[C@H]2CO2)cc1`, for which the Potency is 12.6 µM (active).
On to `Cc1ccc(NC(=O)N(Cc2ccc3c(c2)OCO3)C2CCN(Cc3ccccc3)CC2)cc1F`, for which the Potency result is “inactive”.
Same read-out and setting: next, `CN(C)c1cccc(C(=O)Nc2nc3ccc(S(=O)(=O)NC(C)(C)C)cc3s2)c1`: “inactive”.
Take `C[C@H](CCC(=O)O)[C@H]1CC[C@@H]2[C@H]3CC[C@H]4C[C@H](O)CC[C@@]4(C)[C@@H]3CC[C@@]21C`: the activity change, negative = cytotoxicity was 5.89% [at 9.22 µM].
`CC[C@@H]1CN2CC[C@@H]1C[C@H]2[C@H](O)c1ccnc2ccc(OC)cc12`: the Potency result was “inactive”.
On the same count and under the same terms, for `CCN1C[C@]2(COC)C(O)C[C@H](OC)[C@@]34C5C[C@]6(O)C(OC)C(O)[C@](OC(C)=O)(C5C6OC(=O)c5ccccc5)C(C(OC)C23)C14` (stereo not given in full) the value was “inactive”.
With `N#Cc1c(Cl)c(Cl)c(Cl)c(C#N)c1Cl`, the Potency was 3.98 µM (active).
On the same count and under the same terms, next, `Cc1ccc(-n2c(/C=C/c3cccc(C(F)(F)F)c3)nc3ccccc3c2=O)cc1`: “inactive”; `CCOC(=O)c1ccc(N2C(=O)c3[nH]nc(-c4ccccc4)c3C2c2ccc(C(C)C)cc2)cc1` (stereo not given): “inactive”.
In the case of `CC(C)Nc1nc(Cl)nc(NC(C)C)n1`, the Potency entry is “inactive”.
`COc1ccc(NC(=O)Nc2cccc3cccnc23)cc1`: the Potency was 12.6 µM (active).
With `Cc1ccc(Cl)cc1N1CCN(C(=O)C2CCC(CNS(=O)(=O)c3cccs3)CC2)CC1` (stereo not given), the Potency result was “inactive”.
For the molecule `C=CC#N`, the activity change, negative = cytotoxicity is -9.3% [at 1.84 µM].
Turning to `CN(C)C1C(=O)C(C(N)=O)=C(O)[C@@]2(O)C(=O)C3=C(O)c4c(O)cccc4[C@@](C)(O)C3C[C@@H]12` (stereo not given in full), the Potency entry was “inactive”.
Still for that read-out and setting: next, `CC(=O)c1c(O)c(C)c(O)c(Cc2c(O)c3c(c(C(=O)/C=C\c4ccccc4)c2O)OC(C)(C)C=C3)c1O`: “inactive”; `Cc1cccc(Cn2cccc(C(=O)Nc3ccc4c(c3)OCCO4)c2=O)c1`: “inactive”; `Cn1cc(/C=C/c2nc3ccccc3c(=O)n2-c2ccccc2)c2ccccc21`: “inactive”.
For the molecule `CC(C)Oc1ccc(NC(=O)c2cc3ccccc3o2)cc1`, the Potency is 6.31 µM (active).
The same measure, in the same setting: for `Cc1nnc(NC(=O)c2cccn(Cc3cccc(F)c3)c2=O)s1` the value was “inactive”; for `O=C(Nc1ccc(Cl)cc1C(=O)c1ccccc1)c1cc(Cl)cc(Cl)c1`, “inactive”.

The record behind these values is PubChem BioAssay AID924 (National Center for Advancing Translational Sciences (NCATS), 2007).
